Test results reported in PubChem BioAssay (NCATS).
Values joined by “and” are separate entries in the source; they are usually repeats but may differ in a detail not shown here. Identical values can stand only once. Inconclusive results are not listed. Entries that show only a call come without a potency. Some structures have more than one record in an assay (separate samples or runs), and their calls can disagree. Active and inactive are the calls of the source. Unless noted, calls come from the whole dose curve; as a rule, active = well fitted curve in the direction sought with a large enough effect; inconclusive = small, poorly fitted or top-dose-only effect, or another doubt; inactive = no such curve, though single readings can be large; an effect the other way counts as inactive or inconclusive.

What was measured:
[1] = A High-Content qHTS Against Drug Library for the Identification of Small Molecules that Inhibit DYT1 Early Onset Primary Dystonia-Associated Cell Pathology (AID 1645839; calls by dose curve); conditions: HEK293 Flp-In EGFP-delE TorsinA, punctate imaging, 48 h; series mostly up to 46.1 µM
In short: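 High-content imaging quantified EGFP-TorsinA mislocalization in HEK293-derived cells inducibly expressing DYT1 mutant torsinA, after 48 h exposure to compound given together with tetracycline induction. Cell count served as a toxicity channel alongside %pathology.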

[2] = Primary qHTS for inhibitors of nuclear receptor binding SET domain protein 2 (NSD2) in an isogenic RCH-ACV NSD2 p.E1099K mutant (9B) (AID 1645876); conditions: RCH-ACV NSD2 E1099K (9B) viability, CellTiter-Glo, 72 h; series mostly up to 44.9 µM; note: nearly all actives have a fitted effect of over 70% in size; note: potency is the fitted concentration of half-maximal effect
[3] = Primary qHTS for inhibitors of nuclear receptor binding SET domain protein 2 (NSD2) in an RCH-ACV wild type WT cells (2C) (AID 1645877); conditions: RCH-ACV (leukaemia line) NSD2 WT (2C) viability, CellTiter-Glo, 72 h; series mostly up to 44.9 µM; note: nearly all actives have a fitted effect of over 70% in size; note: potency is the fitted concentration of half-maximal effect
[4] = molecular target: Rap guanine nucleotide exchange factor 3 (Homo sapiens) (UniProt O95398); test: Confirmatory qHTS for agonist of cAMP-regulated guanine nucleotide exchange factor 3 (EPAC1) (AID 1645881); conditions: EPAC1 Rap1B BODIPY-GDP exchange fluorescence, 100% = cAMP control response; series mostly up to 154 µM;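 note: EPAC1 catalysed release of BODIPY-GDP from Rap1B seen as fluorescence loss; nearly all actives have a fitted effect of over 75% in size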
[5] = molecular target: Rap guanine nucleotide exchange factor 4 (Homo sapiens) (UniProt Q8WZA2); test: Confirmatory qHTS for agonist of cAMP-regulated guanine nucleotide exchange factor 4 (EPAC2) (AID 1645884); conditions: EPAC2 GEF activity, Rap1B-BODIPY-GDP fluorescence, percent relative to cAMP agonist control; series mostly up to 154 µM;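 note: nucleotide exchange releases bodipy-GDP from Rap1 and this lowers its fluorescence; nearly all actives have a fitted effect of over 65% in size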
[6] = molecular target: Rap guanine nucleotide exchange factor 4 (Homo sapiens) (UniProt Q8WZA2); test: Confirmatory qHTS for antagonist of cAMP-regulated guanine nucleotide exchange factor 4 (EPAC2) (AID 1645885); conditions: EPAC2 Rap1B-BODIPY-GDP exchange fluorescence, biochemical; series mostly up to 114 µM; note: potency is the fitted concentration of half-maximal effect; nearly all actives have a fitted effect of over 25% in size
[7] = molecular target: Cytochrome P450 2D6 (Homo sapiens) (UniProt P10635); test: Cytochrome P450 family 2 subfamily D member 6 (CYP2D6) small molecule antagonists: luciferase biochemical (cell-free) qHTS assay (AID 1645840; active = well fitted curve in the direction sought with a large enough effect in the repeat runs; an effect the other way counts as inactive or inconclusive; note: nearly all actives have a fitted effect of over 55% in size; note: potency is the fitted concentration of half-maximal effect); conditions: P450-Glo CYP2D6 enzyme, luciferin luminescence, 1 h; series mostly up to 57.4 µM
In short: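 P450-Glo CYP2D6 system: proluciferin substrate converted by enzyme to luciferin, read by luminescence proportional to activity. Enzyme-substrate mix with compound 10 min at room temperature, then NADPH regeneration 1 h before detection reagent.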

[8] = molecular target: Cytochrome P450 2C9 (Homo sapiens) (UniProt P11712); test: Cytochrome P450 family 2 subfamily C member 9 (CYP2C9) small molecule antagonists: luciferase biochemical (cell-free) qHTS assay (AID 1645842; active = well fitted curve in the direction sought with a large enough effect in the repeat runs; an effect the other way counts as inactive or inconclusive; note: nearly all actives have a fitted effect of over 55% in size; note: potency is the fitted concentration of half-maximal effect); conditions: P450-Glo CYP2C9 enzyme assay, luciferin luminescence; series mostly up to 57.4 µM
In short: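 P450-Glo CYP2C9 system: proluciferin substrate with enzyme in mix containing 0.4% BSA, 10 min at room temperature, then NADPH regeneration solution added and incubated 1 h at 37C. Detection reagent stopped reaction; luminescence read after 20 min as RLU.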

[9] = Viability counterscreen for antagonist of constitutive androstane receptor (CAR) against the NCATS DSHEA and TCM libraries (AID 1794837); conditions: CAR reporter cell line viability counterscreen, qHTS; series mostly up to 40 µM;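 note: compound exposure lasted 24 h before viability reading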
In short: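 Viability was measured by CellTiter-Fluor fluorescence (405/540 nm, 1 hr) in HepG2-CYP2B6-hCAR cells. Cells were co-treated 24 hr with 48 uM CITCO (final), antagonist mode, and test substances.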

[10] = Viability counterscreen for agonist of constitutive androstane receptor (CAR) against the NCATS DSHEA and TCM libraries (AID 1794838); conditions: HepG2 cell viability counterscreen, CAR agonist assay, co-treated with 0.75 µM CAR antagonist; series mostly up to 40 µM;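 note: cells exposed to compound for 24 h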
In short: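 Cell viability, from CellTiter-Fluor fluorescence (405/540 nm), was scored after a 24 h, 37C exposure of HepG2 cells carrying CYP2B6 reporter and hCAR to test substances in presence of 0.75 uM PK11195.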

[11] = molecular target: Nuclear receptor subfamily 1 group I member 3 (Homo sapiens) (UniProt Q14994); test: Primary qHTS for agonist of constitutive androstane receptor (CAR) against the NCATS DSHEA and TCM libraries (AID 1794839); conditions: CAR agonist reporter cells, qHTS luminescence, CAR antagonist co-added at 0.75 µM; series mostly up to 40 µM;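 note: HepG2 cells expressing human CAR with a CYP2B6 reporter plus PK11195 antagonist; luciferase reporter luminescence read with ONE-Glo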
In short: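 Agonist mode in presence of hCAR antagonist PK11195 (0.75 µM final): test substances, 24 h, 37 °C, on HepG2-CYP2B6-hCAR cells. Same-well readouts: fluorescence viability, then ONE-Glo luminescence; CITCO as reference agonist.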

[12] = molecular target: Rap guanine nucleotide exchange factor 3 (Homo sapiens) (UniProt O95398); test: Confirmatory qHTS for antagonist of cAMP-regulated guanine nucleotide exchange factor 3 (EPAC1) (AID 1645880); conditions: EPAC1 Rap1B-BODIPY-GDP exchange, fluorescence; series mostly up to 115 µM; note: nearly all actives have a fitted effect of over 55% in size
In short: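 Released BODIPY-GDP fluoresces less than Rap1-bound BODIPY-GDP; the signal is followed at 480/540 nm at 5-min intervals over 30 min, after 5 min at room temperature. Reactions contain 100 nM EPAC1, 250 nM RAP1B-BODIPY-GDP and 50 uM GDP; results are normalized to ATA and DMSO.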

[13] = NCATS anti-infectives library activity on HEK293 viability as a counter-qHTS vs the C. elegans viability qHTS (AID 1745854); conditions: HEK293 viability counter-screen; series mostly up to 41.8 µM
In short: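 CellTiter-Glo luminescence, read on a CCD imager, scored viability of HEK293 cells after 24 hr compound exposure at 37C. Library tested in several concentrations, 1:5 steps, up to 41.7 uM; digitonin served as control.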

Chain of Cytochrome P450 2C9 (Homo sapiens) (P11712 whole entry, looked up): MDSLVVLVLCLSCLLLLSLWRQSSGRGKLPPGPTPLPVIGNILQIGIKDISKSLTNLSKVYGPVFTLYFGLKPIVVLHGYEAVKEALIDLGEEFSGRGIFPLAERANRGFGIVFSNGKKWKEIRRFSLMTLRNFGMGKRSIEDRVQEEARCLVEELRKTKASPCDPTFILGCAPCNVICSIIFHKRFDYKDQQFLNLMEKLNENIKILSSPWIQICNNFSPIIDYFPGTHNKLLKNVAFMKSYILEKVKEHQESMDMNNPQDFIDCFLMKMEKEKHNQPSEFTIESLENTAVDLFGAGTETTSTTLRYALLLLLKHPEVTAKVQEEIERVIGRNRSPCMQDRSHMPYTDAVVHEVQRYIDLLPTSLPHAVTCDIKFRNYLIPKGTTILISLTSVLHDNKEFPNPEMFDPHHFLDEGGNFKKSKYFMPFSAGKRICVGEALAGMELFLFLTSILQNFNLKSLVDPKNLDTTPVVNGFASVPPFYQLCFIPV
Chain of Cytochrome P450 2D6 (Homo sapiens) (P10635 whole entry, looked up): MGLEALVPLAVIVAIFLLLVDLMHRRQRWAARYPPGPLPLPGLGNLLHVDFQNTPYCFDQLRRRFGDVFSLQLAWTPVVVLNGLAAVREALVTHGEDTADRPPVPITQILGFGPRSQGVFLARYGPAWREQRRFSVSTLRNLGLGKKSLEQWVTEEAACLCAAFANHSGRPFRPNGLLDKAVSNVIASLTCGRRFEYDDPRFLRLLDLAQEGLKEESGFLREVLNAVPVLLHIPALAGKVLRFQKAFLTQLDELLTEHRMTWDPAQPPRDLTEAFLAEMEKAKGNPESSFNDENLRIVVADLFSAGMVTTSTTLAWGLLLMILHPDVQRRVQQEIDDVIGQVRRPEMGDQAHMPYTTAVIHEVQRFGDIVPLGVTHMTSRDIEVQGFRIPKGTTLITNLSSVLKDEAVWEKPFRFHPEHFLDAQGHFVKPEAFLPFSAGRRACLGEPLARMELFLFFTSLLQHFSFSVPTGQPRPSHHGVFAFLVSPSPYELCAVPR
Chain of Rap guanine nucleotide exchange factor 4 (Homo sapiens) (Q8WZA2 whole entry, looked up): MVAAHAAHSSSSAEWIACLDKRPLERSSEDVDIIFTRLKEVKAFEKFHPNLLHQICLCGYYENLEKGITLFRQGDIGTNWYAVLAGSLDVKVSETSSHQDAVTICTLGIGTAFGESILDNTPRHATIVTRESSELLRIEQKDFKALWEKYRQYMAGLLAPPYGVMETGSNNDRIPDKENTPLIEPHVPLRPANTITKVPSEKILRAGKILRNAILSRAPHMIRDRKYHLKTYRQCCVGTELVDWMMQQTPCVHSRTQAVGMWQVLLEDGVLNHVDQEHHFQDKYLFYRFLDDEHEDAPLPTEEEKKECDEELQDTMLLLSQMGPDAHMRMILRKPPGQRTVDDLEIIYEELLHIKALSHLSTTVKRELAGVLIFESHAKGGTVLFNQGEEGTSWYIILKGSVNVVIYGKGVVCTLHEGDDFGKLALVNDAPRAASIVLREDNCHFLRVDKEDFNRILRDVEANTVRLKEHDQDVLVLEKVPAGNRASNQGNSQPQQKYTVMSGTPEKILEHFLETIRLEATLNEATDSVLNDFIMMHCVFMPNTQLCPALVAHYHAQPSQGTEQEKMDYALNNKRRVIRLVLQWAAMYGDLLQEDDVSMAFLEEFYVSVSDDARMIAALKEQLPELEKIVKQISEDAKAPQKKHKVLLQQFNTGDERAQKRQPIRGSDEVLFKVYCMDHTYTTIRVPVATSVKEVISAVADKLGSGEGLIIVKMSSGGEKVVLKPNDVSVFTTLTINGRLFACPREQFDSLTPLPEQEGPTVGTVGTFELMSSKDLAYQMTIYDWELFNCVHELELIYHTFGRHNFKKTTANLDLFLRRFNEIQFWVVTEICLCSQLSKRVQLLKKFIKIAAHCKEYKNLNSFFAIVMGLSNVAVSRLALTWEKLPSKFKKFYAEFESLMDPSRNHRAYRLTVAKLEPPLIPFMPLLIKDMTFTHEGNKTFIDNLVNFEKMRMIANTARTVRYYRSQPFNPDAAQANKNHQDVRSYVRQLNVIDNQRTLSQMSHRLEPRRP
Chain of Rap guanine nucleotide exchange factor 3 (Homo sapiens) (O95398 whole entry, looked up): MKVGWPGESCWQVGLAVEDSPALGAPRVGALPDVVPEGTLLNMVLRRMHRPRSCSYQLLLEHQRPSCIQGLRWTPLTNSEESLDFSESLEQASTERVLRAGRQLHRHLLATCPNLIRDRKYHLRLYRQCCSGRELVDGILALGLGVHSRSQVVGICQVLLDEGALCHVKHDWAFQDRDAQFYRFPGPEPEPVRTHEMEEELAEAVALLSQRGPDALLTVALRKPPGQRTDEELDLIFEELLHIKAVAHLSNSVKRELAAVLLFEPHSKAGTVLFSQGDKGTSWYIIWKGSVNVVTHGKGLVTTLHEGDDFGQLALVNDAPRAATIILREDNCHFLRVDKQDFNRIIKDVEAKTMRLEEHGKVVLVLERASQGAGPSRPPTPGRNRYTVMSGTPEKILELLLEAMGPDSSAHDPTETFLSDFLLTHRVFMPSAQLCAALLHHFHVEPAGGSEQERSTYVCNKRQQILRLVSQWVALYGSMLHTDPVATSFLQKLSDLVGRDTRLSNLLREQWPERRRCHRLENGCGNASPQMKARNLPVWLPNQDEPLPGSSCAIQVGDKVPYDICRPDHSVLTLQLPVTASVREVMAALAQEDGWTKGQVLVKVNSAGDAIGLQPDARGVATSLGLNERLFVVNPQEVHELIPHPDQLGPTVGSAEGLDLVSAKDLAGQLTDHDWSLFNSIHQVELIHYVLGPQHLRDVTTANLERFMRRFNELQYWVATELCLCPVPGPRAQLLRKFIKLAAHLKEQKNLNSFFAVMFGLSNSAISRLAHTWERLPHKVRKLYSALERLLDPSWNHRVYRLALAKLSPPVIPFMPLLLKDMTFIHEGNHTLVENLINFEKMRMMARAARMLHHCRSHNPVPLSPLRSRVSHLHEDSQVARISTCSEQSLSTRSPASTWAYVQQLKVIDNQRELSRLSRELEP
Chain of Nuclear receptor subfamily 1 group I member 3 (Homo sapiens) (Q14994 whole entry, looked up): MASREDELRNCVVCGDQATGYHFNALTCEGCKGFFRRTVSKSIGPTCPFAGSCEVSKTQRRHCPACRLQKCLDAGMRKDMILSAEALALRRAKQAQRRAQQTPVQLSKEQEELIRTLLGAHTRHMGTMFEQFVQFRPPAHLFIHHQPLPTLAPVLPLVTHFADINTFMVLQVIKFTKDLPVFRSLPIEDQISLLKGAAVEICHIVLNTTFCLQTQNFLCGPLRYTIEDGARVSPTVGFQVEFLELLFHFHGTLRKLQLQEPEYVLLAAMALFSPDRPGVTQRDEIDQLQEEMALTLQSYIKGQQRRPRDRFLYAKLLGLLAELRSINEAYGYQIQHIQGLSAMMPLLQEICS

COc1ccc(C(=O)c2ccccc2O)c(O)c1
Potency [1]: inactive
Potency [2]: inactive
Potency [3]: inactive
outcome [4]: inactive
outcome [5]: inactive
Potency [6]: 44.1 µM (active)

CCCCCCCCCCCCCCCC(=O)O
Potency [1]: inactive
Potency [7]: inactive
Potency [8]: inactive
Potency [2]: inactive
Potency [3]: inactive
outcome [9]: inactive
outcome [10]: inactive
outcome [11]: inactive

CCCCC(CC)COC(=O)c1ccc(N(C)C)cc1 (configuration not stated)
Potency [1]: inactive
Potency [8]: 13.8 µM (active) and 13.5 µM (active)
Potency [2]: inactive
Potency [3]: inactive

Cc1nc(-c2ccc(Cl)cc2)oc1COC(C)(C)C(=O)O
Potency [7]: inactive

CCC(Cc1c(I)cc(I)c(N)c1I)C(=O)O (configuration not stated)
Potency [1]: inactive
Potency [7]: 15.5 µM (active)
Potency [2]: inactive
Potency [3]: inactive

FC1(F)C(F)(F)C(F)(F)C2(F)C(F)(F)C(F)(F)C(F)(F)C(F)(F)C2(F)C1(F)F (configuration not stated)
Potency [1]: inactive
Potency [7]: inactive
Potency [8]: inactive
Potency [2]: inactive
Potency [3]: inactive

COc1ccc(C(Cl)=C(c2ccc(OC)cc2)c2ccc(OC)cc2)cc1
Potency [1]: inactive
Potency [7]: inactive
Potency [2]: inactive
Potency [3]: inactive
Potency [12]: inactive
outcome [4]: inactive
outcome [5]: inactive
Potency [6]: 7.84 µM (active) and 2.31 µM (active)

CCN1CCN(C(=O)N[C@@H](C(=O)N[C@@H]2C(=O)N3C(C(=O)O)=C(CSc4nnnn4C)CS[C@H]23)c2ccc(O)cc2)C(=O)C1=O
Potency [1]: inactive
Potency [7]: inactive
Potency [2]: inactive
Potency [3]: inactive

CCN(CC)CCNC(=O)COc1ccc(OC)cc1
Potency [1]: inactive
Potency [7]: 13.8 µM (active)
Potency [8]: inactive
Potency [2]: inactive
Potency [3]: inactive

C=C[C@H]1CN2CC[C@H]1C[C@H]2[C@H](O)c1ccnc2ccc(OC)cc12
Potency [1]: inactive
Potency [8]: inactive

CC(=O)NO
Potency [1]: inactive
Potency [8]: inactive
Potency [2]: inactive
Potency [3]: inactive

CCOc1ccccc1C(N)=O
Potency [1]: inactive
Potency [7]: inactive
Potency [2]: 18.8 µM (active)

COc1ccc(/C=N/NC(=O)c2ccncc2)cc1OC
Potency [1]: inactive
Potency [7]: 21.9 µM (active)
Potency [2]: inactive
Potency [3]: inactive

C[N+]12CCC(CC1)C(OC(=O)C(O)(c1ccccc1)c1ccccc1)C2 (configuration not stated)
Potency [1]: inactive
Potency [7]: 15.5 µM (active)
Potency [2]: inactive
Potency [3]: inactive

CC(=O)N[C@@H](CCC(=O)O)C(=O)O
Potency [1]: inactive
Potency [7]: inactive
Potency [8]: inactive
Potency [2]: inactive
Potency [3]: inactive

C=C[C@H]1CN2CC[C@H]1C[C@@H]2[C@@H](O)c1ccnc2ccc(OC)cc12
Potency [1]: inactive
Potency [8]: inactive
Potency [3]: inactive
outcome [13]: inactive

C/C=C/C=N/NC(=O)c1ccncc1
Potency [1]: inactive
Potency [2]: inactive

CC(=O)O[C@H]1C[C@@H]2CC[C@@H]3[C@H](CC[C@@]4(C)[C@H]3C[C@H]([N+]3(C)CCCCC3)[C@@H]4OC(C)=O)[C@@]2(C)C[C@@H]1N1CCCCC1
Potency [1]: inactive
Potency [8]: inactive
Potency [2]: inactive
Potency [3]: inactive

O=[N+]([O-])c1ccc(/C=N\O)o1
Potency [1]: inactive
Potency [7]: 13.8 µM (active)
Potency [8]: inactive
Potency [3]: inactive

CCC(C(=O)OCCOCCN(CC)CC)c1ccccc1 (configuration not stated)
Potency [1]: inactive
Potency [7]: 11 µM (active)
Potency [2]: inactive
Potency [3]: inactive

CCN[C@@H]1C[C@H](N)[C@@H](OC2OC(CN)=CCC2N)[C@H](O)[C@H]1O[C@H]1OC[C@](C)(O)[C@H](NC)[C@H]1O (some centres not stated)
% pathology change, negative = correction [1]: 3.5% [at 0.369 µM] (inactive)
activity change, negative = inhibition [7]: 2.45% [at 0.91 µM] (inactive)
activity change, negative = inhibition [8]: 10% [at 0.91 µM] (inactive)
outcome [2]: inactive [at 0.588 µM]
activity change, negative = cell killing [3]: 2.3% [at 0.588 µM] (inactive)

Nc1ccc(C(=O)NCC(=O)O)cc1
Potency [1]: inactive
Potency [7]: inactive
Potency [8]: inactive
Potency [2]: inactive
Potency [3]: inactive

OCc1ccccn1
Potency [1]: inactive
Potency [7]: inactive
Potency [8]: inactive
Potency [2]: inactive
Potency [3]: inactive

CC(C)(C)NC[C@H](O)COc1cccc2c1CCCC2=O
Potency [1]: inactive
Potency [8]: inactive
Potency [2]: inactive
Potency [3]: inactive

CC(O)Cn1cnc2c1c(=O)n(C)c(=O)n2C (configuration not stated)
Potency [1]: inactive
Potency [2]: inactive
Potency [3]: inactive

CCCCCCCCCCCCCC(=O)OC(C)C
Potency [7]: inactive
Potency [8]: inactive
Potency [2]: inactive
Potency [3]: inactive

Cc1ccc(S(=O)(=O)NC(=O)NC2CCCC2)cc1
Potency [7]: inactive
Potency [8]: inactive
Potency [2]: inactive
Potency [3]: inactive

Oc1ccc(Cl)cc1Cc1cc(Cl)ccc1O
Potency [7]: 27.5 µM (active)
Potency [3]: 18.8 µM (active)
outcome [4]: inactive
Potency [6]: 35 µM (active)

O=C(CCN1CCN2CCCC2C1)N1c2ccccc2Sc2ccc(Cl)cc21 (configuration not stated)
Potency [7]: 6.74 µM (active)
Potency [8]: inactive

Cc1cc(C)cc(OCC2CNC(=O)O2)c1 (configuration not stated)
Potency [7]: inactive
Potency [8]: inactive
Potency [2]: inactive
Potency [3]: inactive

O=C(Nc1ccccc1)OCC(CN1CCCCC1)OC(=O)Nc1ccccc1 (configuration not stated)
Potency [7]: 0.155 µM (active)
Potency [8]: 13.8 µM (active)
outcome [13]: inactive

CC(C)Cc1ccc(CC(=O)O)cc1
Potency [7]: inactive

COc1cc([C@H]2Oc3cc([C@H]4Oc5cc(O)cc(O)c5C(=O)[C@@H]4O)ccc3O[C@@H]2CO)ccc1O
Potency [7]: inactive
Potency [8]: 8.71 µM (active)
Potency [2]: inactive
Potency [3]: inactive and 23.5 µM (active)

CC1CCc2c(N3CCC(O)CC3)c(F)cc3c(=O)c(C(=O)O)cn1c23 (configuration not stated)
Potency [7]: inactive
Potency [8]: inactive
Potency [2]: inactive
Potency [3]: inactive
